Records with an inconclusive call do not appear. A call without a number means that no potency is given here. Values without a mark were called inactive. Calls of active or inactive are those of the source. Calls come from the whole dose curve; as a rule, active = well fitted cell-killing curve with a large enough effect; inconclusive = small, poorly fitted or top-dose-only effect, or effect the other way; inactive = flat fitted curve, though single readings scatter. *1 amine or outer side, *2 acyl side, *3 side chain or, on linkers, in order; H or OH if unused. Where a SMILES comes first, the peptide text is derived from it. Bridges are numbered along the chain shown (N, C = ends). [ ]: non-standard residue; d: D form. The star is where a group is joined. ξ: configuration not given here. ξhTyr(3S-OH,4S-OH,3'-OSO3H) = NC(C(=O)O)[C@H](O)[C@@H](O)c1ccc(O)c(OS(=O)(=O)O)c1; Orn(4R-OH,5R-OH) = O=C([C@H](C[C@@H](O)[C@@H](O)N[*:3])N[*:1])[*:2]; X2 = CCCCCOc1ccc(-c2cc(-c3ccc(C(=O)*)cc3)no2)cc1; X3 = C[C@H]1CN([*:1])C(C(=O)[*:2])[C@H]1O; ξGln(3R-OH) = NC(=O)C[C@@H](O)C(N)C(=O)O; ξPro(4R-OH) = O=C(O)C1C[C@@H](O)CN1; ξThr(3R) = C[C@@H](O)C(N)C(=O)O; βNA = c1ccc2cc(N*)ccc2c1; Cbz = O=C(OCc1ccccc1)*
What was measured:
Experiment in all cases: Primary qHTS to identify gynecologic anti-cancer compounds using libraries of approved drugs and bioactive compounds (AID 1345084); note: nearly all actives have a fitted effect of over 55% in size
Conditions in all cases: Gynecologic cancer cell panel viability, ATPlite luminescence, 48 h; series mostly up to 57.5 µM
SKOV3 = tested on: SKOV3
Procedure, shortened: (§1)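 Cell viability after 48 h drug treatment, ATPlite luminescence readout; five doses.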

Tov-21-G = tested on: Tov-21-G
Procedure, shortened: as §1

Tov112D = tested on: Tov112D
Procedure, shortened: as §1
Potency is the fitted concentration of half-maximal effect.

Compound | Potency (SKOV3) | Potency (Tov-21-G) | Potency (Tov112D) | activity change, negative = cytotoxicity (SKOV3) | activity change, negative = cytotoxicity (Tov-21-G) | activity change, negative = cytotoxicity (Tov112D)
CCCCCOc1ccc(-c2cc(-c3ccc(C(=O)N[C@H]4C[C@@H](O)[C@@H](O)NC(=O)C5[C@@H](O)[C@@H](C)CN5C(=O)C([C@H](O)CC(N)=O)NC(=O)C([C@H](O)[C@@H](O)c5ccc(O)c(OS(=O)(=O)O)c5)NC(=O)C5C[C@@H](O)CN5C(=O)C([C@@H](C)O)NC4=O)cc3)no2)cc1 (stereo partly drawn) (X2-[Orn(4R-OH,5R-OH)][ξThr(3R)][ξPro(4R-OH)][ξhTyr(3S-OH,4S-OH,3'-OSO3H)][ξGln(3R-OH)][X3]; lactam 1-C) | inactive | inactive | inactive |  |  | 
COC(=O)C(CC1(O)c2ccccc2N2C(=O)C(CC(C)C)NC21)n1cnc2ccccc2c1=O (stereo unspecified) | inactive | inactive | inactive |  |  | 
CN1C(=O)N(c2cc(Cl)cc(Cl)c2)C(=O)[C@@]1(C)Cc1ccc(Br)cc1 | inactive | inactive | inactive |  |  | 
CC1CC=C2C1CC1(O)C(=O)CC2(C)C1(C)CO (stereo unspecified) | inactive | inactive | inactive |  |  | 
NC(N)=NCCC[C@H](NC(=O)c1sccc1NS(=O)(=O)c1cccc2nsnc12)C(=O)O | inactive | inactive | inactive |  |  | 
CCC(C)/C=C(C)/C=C/C1=CC2=CC(=O)C(C)(O)C(OC(C)=O)C2CO1 (stereo unspecified) | inactive | inactive | inactive |  |  | 
CC(=O)NC(Cc1ccccc1)C(=O)NC(C(=O)O)C(C)C (stereo not drawn) (Ac-Phe-Val-OH; configuration not given here) | inactive | inactive | inactive |  |  | 
CC(=O)OC[C@]12[C@H](OC(C)=O)[C@H](OC(=O)c3ccccc3)[C@@H]3[C@@H](OC(C)=O)[C@]1(OC3(C)C)[C@H](C)C[C@H](OC(=O)c1ccccc1)[C@@H]2OC(=O)c1ccccc1 | inactive | inactive | inactive |  |  | 
COc1ccc(S(=O)(=O)Nc2nc(-c3cccc([N+](=O)[O-])c3)cs2)cc1OC | inactive | inactive | inactive |  |  | 
CC(CC12CCCN1C(=O)C1CCCN1C2=O)OC(N)=O (stereo unspecified) | inactive | inactive | inactive |  |  | 
CC(/C=C/C=C(\C)C(=O)O[C@@H]1O[C@H](CO[C@@H]2O[C@H](CO)[C@@H](O)[C@H](O)[C@H]2O)[C@@H](O)[C@H](O)[C@H]1O)=C\C=C\C=C(C)\C=C\C=C(/C)C(=O)O[C@@H]1C[C@](O)(C(=O)O)C[C@@H](O)[C@H]1OC(=O)/C=C/c1ccc(O)c(O)c1 |  |  |  | 3.61% [at 11.6 µM] | 0.602% [at 11.6 µM] | -1.9% [at 11.6 µM]
Cc1occc(=O)c1O[C@@H]1O[C@H](CO)[C@@H](O)[C@H](O)[C@H]1O | inactive | inactive | inactive |  |  | 
COc1c2cc(c(O[C@@H]3O[C@H](CO)[C@@H](O)[C@H](O)[C@H]3O)c1OC)CCCCC(O)CCc1ccc(O)c-2c1 (stereo partly specified) | inactive | inactive | inactive |  |  | 
COc1ccc(/C=C/C(=O)O[C@@H]2[C@@H](O[C@@H]3O[C@H](CO)[C@@H](O)[C@H](O)[C@H]3O)[C@@H](O)[C@H](O[C@H]3C4C=CO[C@@H](O[C@@H]5O[C@H](CO)[C@@H](O)[C@H](O)[C@H]5O)C4[C@@]4(CO)O[C@@H]34)O[C@H]2C)cc1 (stereo partly specified) |  |  |  | 1.14% [at 11.6 µM] | 4.96% [at 11.6 µM] | 0.569% [at 11.6 µM]
COC(=O)c1c(CC=C(C)C)c(OC2OC(CO)C(O)C(O)C2O)c2ccccc2c1OC1OC(CO)C(O)C(O)C1O (stereo unspecified) | inactive | inactive | inactive |  |  | 
CC(C)CC(NC(=O)OCc1ccccc1)C(=O)NC(CC(C)C)C(=O)NC(CCC(=O)O)C(=O)Nc1ccc2ccccc2c1 (stereo not drawn) (Cbz-Leu-Leu-Glu-βNA; configuration not given here) | inactive | inactive | inactive |  |  | 
CC1(O)CCC2C(C3C1CCC3(C)O)C2(C)C (stereo unspecified) | inactive | inactive | inactive |  |  | 
COC(=O)C1=COC(O[C@@H]2O[C@H](CO)[C@@H](O)[C@H](O)[C@H]2O)/C(=C\COC(=O)/C=C/c2ccccc2)C1CC(=O)OCCc1ccc(O)cc1 (stereo partly specified) | inactive | inactive | inactive |  |  | 
CCC(CC)CC1(C(=O)Nc2ccccc2SC(=O)C(C)C)CCCCC1 | inactive | inactive | inactive |  |  | 
C/C1=C\CC[C@]2(C)O[C@H]2C(=O)c2c(C)coc2C1 | 7.94 µM (active) | 8.91 µM (active) | 4.47 µM (active) |  |  | 
COC(=O)C1(C)CCCC2(C)c3ccc(C(C)C)cc3C(O)C(O)C12 (stereo unspecified) | inactive | inactive | inactive |  |  | 
CC(=O)OC1C(O)C(C)(O)C(/C=C/C(=O)O)C2(C)CCCC(C)(C)C12 (stereo unspecified) | inactive | inactive | inactive |  |  | 
CC1=CC(=O)CC(C)(C)C1CCC(C)O[C@@H]1O[C@H](CO)[C@@H](O)[C@H](O)[C@H]1O (stereo partly specified) | inactive | inactive | inactive |  |  | 
COc1cc2c(cc1OC)N1C(=O)C[C@@]34C=CC[N@+]5([O-])CC[C@H]2[C@H](CC3)[C@@]145 | inactive | inactive | inactive |  |  | 
C[C@@H]1CC2OC(=O)C3=C2C(CCC3O)[C@@]12C[C@@H](c1ccoc1)OC2=O (stereo partly specified) | inactive | inactive | inactive |  |  | 
COC(=O)[C@H](O)[C@H]1C(C)(C)[C@H](OC(C)=O)[C@@]2(O)C(=O)[C@]1(C)C1CC[C@]3(C)C(CC(=O)O[C@H]3c3ccoc3)[C@]13O[C@@H]32 (stereo partly specified) | inactive | inactive | inactive |  |  | 

Compound | Potency (SKOV3) | Potency (Tov-21-G) | Potency (Tov112D) | activity change, negative = cytotoxicity (SKOV3) | activity change, negative = cytotoxicity (Tov-21-G) | activity change, negative = cytotoxicity (Tov112D)
O=C1C(Cl)=C(N2CCOCC2)C(=O)N1c1ccc(Cl)c(Cl)c1 | inactive | inactive | inactive |  |  | 
CC1=C2C(=O)C=C(CO[C@@H]3O[C@H](CO)[C@@H](O)[C@H](O)[C@H]3O)[C@@H]2[C@H]2OC(=O)[C@H](C)[C@@H]2CC1 | inactive | inactive | inactive |  |  | 
C=C1C(O)CC2C(C(=O)O)=COC(OC3OC(CO)C(O)C(O)C3OC(=O)/C=C\c3ccc(O)cc3)C12 (stereo unspecified) | inactive | inactive | inactive |  |  | 
O=C(/C=C/c1ccc(O)c(O)c1)O[C@H]1[C@@H]2C=CO[C@@H](O[C@@H]3O[C@H](CO)[C@@H](O)[C@H](O)[C@H]3O)[C@@H]2[C@@]2(CO)O[C@@H]12 | inactive | inactive | inactive |  |  | 
C[C@@H]1O[C@@H](O[C@H]2[C@H](O[C@H]3[C@H](O[C@H]4CC[C@@]5(C)C(CC[C@]6(C)C5CC=C5[C@@H]7CC(C)(C)C[C@@H](O)[C@]7(C)CC[C@]56C)C4(C)C)O[C@H](C(=O)O)[C@@H](O)[C@@H]3O)O[C@H](C(=O)O)[C@H](O)[C@@H]2O)[C@H](O)[C@H](O)[C@H]1O (stereo partly specified) |  |  |  | 6.58% [at 11.6 µM] | 9.44% [at 11.6 µM] | 4.96% [at 11.6 µM]
Cc1ccc(C)c(NC(=O)CNS(=O)(=O)c2ccc3[nH]c(=O)oc3c2)c1 | inactive | inactive | inactive |  |  | 
N#Cc1cc(-c2n[nH]c(-c3ccncc3)n2)ccn1 | inactive | inactive | inactive |  |  | 
C[C@H]1CCN2C[C@]34C[C@@]5(C(=O)Nc6c5ccc5c6OC=CC(C)(C)O5)C(C)(C)C3C[C@]12C(=O)N4C (stereo partly specified) | inactive | inactive | inactive |  |  | 
CC(C(=O)Nc1cc(C#N)ccc1CCCC(=O)O)c1ccc(F)c2ccccc12 (stereo unspecified) | inactive | inactive | inactive |  |  | 
C=C1CCC2C(C)(C)CC(O)CC2(C)C1CCC(C)CCOC(=O)CCC(=O)O (stereo unspecified) | inactive | inactive | inactive |  |  | 
CC(C)(O)C1CC=C(C(=O)OC[C@H]2O[C@@H](OC(=O)C3=CCC(C(C)(C)O)CC3)[C@H](O)[C@@H](O)[C@@H]2O)CC1 (stereo partly specified) | inactive | inactive | inactive |  |  | 
O=C(NCCN1CCCC1)c1cc(-c2ccc(CN3CCOCC3)cc2)nc2ccc(F)cc12 | inactive | inactive | inactive |  |  | 
N[C@@H](CC(=O)Nc1ccc(Oc2cc(F)c(F)cc2Br)cc1)C(=O)O | inactive | inactive | inactive |  |  | 
O=C(Nc1cc(-c2ccccc2)nn1-c1ccccc1F)c1ccc([N+](=O)[O-])cc1 | inactive | inactive | inactive |  |  | 
CC1(CO)CCCC2(C)C3COC(=O)C3=CC(O)C12 (stereo unspecified) | inactive | inactive | inactive |  |  | 
O=C(Nc1ccc(N2CCC(C(=O)N3CCOCC3)CC2)cc1)c1cnc(Oc2ccccc2)nc1 | inactive | inactive | inactive |  |  | 
COC(=O)C(Cc1ccccc1)NC(=O)c1ccccc1 (stereo unspecified) | inactive | inactive | inactive |  |  | 
OC[C@H]1O[C@@H](OC[C@H]2O[C@@H](OCc3ccccc3)[C@H](O)[C@@H](O)[C@@H]2O)[C@H](O)[C@@H](O)[C@@H]1O | inactive | inactive | inactive |  |  | 
Nc1ncnc2c1C(=O)N(c1ccc(C3CCC(CC(=O)O)CC3)cc1)CCO2 (stereo unspecified) | inactive | inactive | inactive |  |  | 
COc1cc(/C=C/C(=O)O[C@@H]2C[C@](O)(C(=O)O)C[C@@H](O)[C@H]2O)ccc1O | inactive | inactive | inactive |  |  | 
CCCSc1nc(NC2CC2c2ccc(F)c(F)c2)c2nnn(C3CC(OCCO)C(O)C3O)c2n1 (stereo unspecified) | inactive | inactive | inactive |  |  | 
C[C@H]1[C@H](C)CC[C@]2(C(=O)O)CC[C@]3(C(=O)O)C(=CCC4[C@@]5(C)CC[C@H](O[C@@H]6O[C@@H](C)[C@H](O)[C@@H](O)[C@H]6O)C(C)(C)C5CC[C@]43C)[C@H]12 (stereo partly specified) | inactive | inactive | inactive |  |  | 
CC1=C(CO)CC(C(C)C2CCC3C4CC=C5CC(OC6OC(COC7OC(CO)C(O)C(O)C7O)C(O)C(O)C6O)CC(O)C5(C)C4CCC23C)OC1=O (stereo unspecified) | inactive | inactive | inactive |  |  | 
O=C(NCC(=O)N1CCCC1)Nc1ccc2ccccc2c1 | inactive | inactive | inactive |  |  | 
C=C1C(=O)O[C@@H]2C[C@]3(C)[C@@H](CCC(C)=O)[C@@H]3C[C@H]12 | inactive | inactive | inactive |  |  | 
COc1cc2c(c(OC)c1O)C(c1ccc(O)cc1)C1C(=O)OC3C(COC(=O)C1=C2)OC(CO)(OC1OC(COC(=O)/C=C/c2ccc(OC4OC(C)C(O)C(O)C4O)cc2)C(O)C(O)C1O)C3O (stereo unspecified) |  |  |  | 25.2% [at 11.6 µM] | -2.98% [at 11.6 µM] | -3.14% [at 11.6 µM]
